Reference: the supplement of paper PMC13380429

Test system: Vero E6 infected with SARS-CoV-2
Assay: inhibition of SARS-CoV-2 cytopathic effect; higher = more antiviral protection, active = above 15
Conditions: 48 h

Measured: inhibition of SARS-CoV-2 cytopathic effect

COc1cc(CNC(=O)CCCC/C=C/C(C)C)ccc1O [capsaicin]
inactive: 1 nM 0.65% | 8.33 nM 0.89% | 100 nM 1.27% | 833.33 nM -1.15% | 10000 nM 2.73%

CCN1C[C@]2(OC(=O)c3ccccc3NC(C)=O)CC[C@H](OC)[C@@]34[C@@H]2C[C@@H]([C@@H]13)[C@@]1(O)C[C@H](OC)[C@H]2C[C@@H]4[C@]1(O)[C@H]2OC [lappaconite]
inactive: 1 nM 6.58% | 8.33 nM 2.61% | 100 nM 1.75% | 833.33 nM 0.15% | 10000 nM 0.28%

Cc1cc([C@@H](C)Nc2ccccc2C(=O)O)c2nc(N3CCOCC3)cc(=O)n2c1
inactive: 1 nM -0.68% | 8.33 nM -0.79% | 100 nM -4.63% | 833.33 nM -7.74% | 10000 nM -2.98%

CCC(=O)O[C@@H]1CC(=O)O[C@H](C)C/C=C/C=C/[C@H](O)[C@H](C)C[C@H](CC=O)[C@H](O[C@@H]2O[C@H](C)[C@@H](O[C@H]3C[C@@](C)(O)[C@@H](OC(=O)CC)[C@H](C)O3)[C@H](N(C)C)[C@H]2O)[C@H]1OC [midecamycin]
inactive: 1 nM -1.27% | 8.33 nM -3.06% | 100 nM -2.36% | 833.33 nM -0.5% | 10000 nM -0.33%

N=C(N)NCCSSCCNC(=N)N [guanidinoethyldisulfide-bicarbonate]
inactive: 1 nM -2.83% | 8.33 nM -2.77% | 100 nM -1.91% | 833.33 nM -2.43% | 10000 nM -5.27%

CC(C)N(C[C@H]1O[C@@H](n2cnc3c(N)ncnc32)[C@H](O)[C@@H]1O)[C@H]1C[C@@H](CCc2nc3cc(C(C)(C)C)ccc3[nH]2)C1
inactive: 1 nM 1.37% | 8.33 nM 1.4% | 100 nM 1.55% | 833.33 nM 3.8% | 10000 nM 4.66%

CCN1C(=O)NC(c2ccccc2)C1=O (stereo not given) [ethotoin]
inactive: 1 nM 0.06% | 8.33 nM 4.06% | 100 nM 2.41% | 833.33 nM 2.46% | 10000 nM -0.15%

Cc1cc(C)c(S(=O)(=O)n2cc(C)cc2C)c(C)c1
inactive: 1 nM -0.12% | 8.33 nM -0.02% | 100 nM 2.14% | 833.33 nM 0.3% | 10000 nM -1.17%

Cn1ncc2c(N3CCOCC3)nc(-c3cccc(O)c3)nc21
inactive: 1 nM -0.24% | 8.33 nM -1.45% | 100 nM 0.03% | 833.33 nM 1.57% | 10000 nM -0.01%

Cc1cccc(C)c1NC(=O)C[N+](C)(C)C
inactive: 1 nM -1.32% | 8.33 nM 0.36% | 100 nM 0.02% | 833.33 nM -0.1% | 10000 nM 0.5%

CCOC(=O)[C@H](C)C[C@@H](Cc1ccc(-c2ccccc2)cc1)NC(=O)CCC(=O)O [sacubitril]
inactive: 1 nM -3.45% | 8.33 nM -0.1% | 100 nM -1.3% | 833.33 nM -3.34% | 10000 nM 2.18%

CC(=O)CC/C=C(\C)CC/C=C(\C)CC/C=C(\C)CCC=C(C)C [teprenone]
inactive: 1 nM -0.07% | 8.33 nM 1.34% | 100 nM -1.34% | 833.33 nM 1.98% | 10000 nM 0.16%

CCc1ccc(OCc2ccccc2C(=O)Nc2ccc3nc(C)cc(N)c3c2)cc1
inactive: 1 nM 0.87% | 8.33 nM 3.61% | 100 nM 2.46% | 833.33 nM 1.94% | 10000 nM -28.4%

CN(C)CCCN1c2ccccc2Sc2ccccc21 [promazine]
inactive: 1 nM 2.47% | 8.33 nM -1.16% | 100 nM 0.93% | 833.33 nM 0.57% | 10000 nM -0.38%

COc1ccc(C(Cl)=C(c2ccc(OC)cc2)c2ccc(OC)cc2)cc1 [chlorotrianisene]
inactive: 1 nM -2.25% | 8.33 nM 0.16% | 100 nM -0.43% | 833.33 nM -2.65% | 10000 nM 5.78%

CN(Cc1ccccc1)C(=O)[C@H](Cc1ccc2ccccc2c1)NC(=O)[C@@H]1CCCN1C(=O)Nc1ccccc1[N+](=O)[O-]
inactive: 1 nM -0.58% | 8.33 nM 2.06% | 100 nM 3.45% | 833.33 nM 5.13% | 10000 nM 1.31%

CC(=O)[C@H]1CC[C@H]2[C@@H]3CC=C4C[C@@H](O)CC[C@]4(C)[C@H]3CC[C@]12C [pregnenolone]
inactive: 1 nM -0.59% | 8.33 nM 3.91% | 100 nM -5.44% | 833.33 nM -1.71% | 10000 nM -3.04%

c1ccc(Oc2cccnc2)cc1
inactive: 1 nM 2.35% | 8.33 nM 1.64% | 100 nM 1.02% | 833.33 nM 2.24% | 10000 nM 1.23%

CCCCC#Cc1nc(NC)c2ncn([C@@H]3O[C@H](CO)[C@@H](O)[C@H]3O)c2n1
inactive: 1 nM -0.9% | 8.33 nM -1.35% | 100 nM 0.37% | 833.33 nM -1.59% | 10000 nM -0.62%

c1ccc(C(O[C@@H]2CCCN(CCc3ccc4c(c3)OCO4)C2)c2ccccc2)cc1 [zamifenacin]
inactive: 1 nM 0.36% | 8.33 nM 3.7% | 100 nM 0.93% | 833.33 nM -1.42% | 10000 nM -1.64%

COc1ccc2[nH]c([S+]([O-])Cc3ncc(C)c(OC)c3C)nc2c1 (stereo not given) [omeprazole]
inactive: 1 nM 0.48% | 8.33 nM 2.24% | 100 nM 1.08% | 833.33 nM 3.07% | 10000 nM 1.79%

CC(C)CC(=O)Nc1n[nH]c2c1CN(C(=O)C1CCN(C)CC1)C2(C)C
inactive: 1 nM 0.53% | 8.33 nM -0.22% | 100 nM 0.24% | 833.33 nM 0.59% | 10000 nM 1.78%

OCCCNc1cc(-c2ccnc(Nc3cccc(Cl)c3)n2)ccn1
inactive: 1 nM 1.32% | 8.33 nM -0.77% | 100 nM 1.6% | 833.33 nM -16.6% | 10000 nM 11.2%

COC(=O)CC[C@@H]1N=C(c2ccccn2)c2cc(Br)ccc2-n2c(C)cnc21 [remimazolam]
inactive: 1 nM 0.83% | 8.33 nM 1.12% | 100 nM 2.32% | 833.33 nM 0.51% | 10000 nM -1.57%

CC(C)CCNC(=O)[C@H](CC(C)C)NC(=O)[C@H]1O[C@@H]1C(=O)O [loxistatin-acid]
inactive: 1 nM -1.03% | 8.33 nM -1.05% | 100 nM -0.89% | 833.33 nM 0.62% | 10000 nM 2.74%

COc1cc(Nc2ncc3c(n2)-c2ccc(Cl)cc2C(c2c(F)cccc2OC)=NC3)ccc1C(=O)O [alisertib]
inactive: 1 nM -2.11% | 8.33 nM 0.41% | 100 nM -2.08% | 833.33 nM 0.49% | 10000 nM -5.87%

Oc1c(I)cc(I)c(O)c1I [riodoxol]
inactive: 1 nM 0% | 8.33 nM 0.37% | 100 nM -0.65% | 833.33 nM -2.42% | 10000 nM -0.9%

COc1c(N2C[C@@H]3CCCN[C@@H]3C2)c(F)cc2c(=O)c(C(=O)O)cn(C3CC3)c12 [moxifloxacin]
inactive: 1 nM 1.16% | 8.33 nM 0.31% | 100 nM 2.33% | 833.33 nM 0.76% | 10000 nM 1.03%

O=C(COc1ccc(C(=O)c2ccccc2)cc1)NC1CCN(Cc2ccccc2)CC1 [adiporon]
inactive: 1 nM -2.19% | 8.33 nM -0.76% | 100 nM 0.29% | 833.33 nM 0.19% | 10000 nM -1.05%

Cc1sc2c(c1C)C(c1ccc(Cl)cc1)=N[C@@H](CC(=O)Nc1ccc(OCCOCCOCCOCCNc3cccc4c3C(=O)N(C3CCC(=O)NC3=O)C4=O)cc1)c1nnc(C)n1-2 (stereo not given in full)
inactive: 1 nM -0.01% | 8.33 nM -1.32% | 100 nM -2.57% | 833.33 nM 1.39% | 10000 nM -3.1%

O=C1NCCNC1c1cccs1 (stereo not given) [tenilsetam]
inactive: 1 nM 3.34% | 8.33 nM 0.52% | 100 nM -1.98% | 833.33 nM -2.12% | 10000 nM -1.68%

CN1c2cc3c(cc2N=C(c2ccc(C(=O)O)cc2)c2ccccc21)C(C)(C)CCC3(C)C
inactive: 1 nM 4.92% | 8.33 nM 2.01% | 100 nM -1.76% | 833.33 nM 0.01% | 10000 nM -7.42%

COc1cc2c(NC3CCN(C)CC3)nc(N3CCCN(C)CC3)nc2cc1OCCCN(C)C
inactive: 1 nM 2.93% | 8.33 nM 3.22% | 100 nM 3.09% | 833.33 nM 3.57% | 10000 nM 4.51%

CC(=O)O[C@H]1C[C@@H]2CC[C@@H]3[C@H](CC[C@@]4(C)[C@H]3C[C@H]([N+]3(C)CCCCC3)[C@@H]4OC(C)=O)[C@@]2(C)C[C@@H]1[N+]1(C)CCCCC1 [pancuronium]
inactive: 1 nM -2.97% | 8.33 nM -1.22% | 100 nM -0.15% | 833.33 nM -0.93% | 10000 nM -1.28%

CC(C)C[C@@H](NC(=O)[C@H](Cc1ccccc1)NC(=O)CNC(=O)[C@@H](C)NC(=O)[C@@H](N)Cc1ccc(O)cc1)C(=O)O
inactive: 1 nM -0.21% | 8.33 nM 3.3% | 100 nM 1.72% | 833.33 nM 2.13% | 10000 nM 0%

Cc1cccc(C)c1NC(=O)c1ccc(N)cc1 [ameltolide]
inactive: 1 nM 0.76% | 8.33 nM 1.03% | 100 nM 0.37% | 833.33 nM -0.04% | 10000 nM -2.67%

Cc1ncc(Cl)cc1NCc1ccc(C(=O)N[C@@H](CC2CCCC2)C(=O)NC2CC2)s1
inactive: 1 nM 2.43% | 8.33 nM 0.35% | 100 nM -0.53% | 833.33 nM -0.57% | 10000 nM -2.59%

CNC(=O)O[C@H]1COc2ccc(N3CCN(C4COC4)CC3)cc2[C@@H]1NC(=O)c1ccc(F)cc1
inactive: 1 nM 1.12% | 8.33 nM -0.75% | 100 nM -1.06% | 833.33 nM 0.34% | 10000 nM 1.4%
